Compound activity from PubChem BioAssay.
In the library only some 6.7% were active in any assay of this set; here they are far more common.
PINK1 expr mod = modulators of PINK1 expression. Potency, µM (top dose mostly 76.6 µM), for the others: at the highest dose activation (PINK1 increase), hits mostly activators. PINK1 immunofluorescence, high-content cytometry, 24 h. hit rate 0.2% among 410,000. AID 624263; active means well fitted activation curve with a large enough effect; inconclusive means small, poorly fitted or top-dose-only effect; cell line not stated here; further: % of control where 0% means no effect; nearly all actives have a fitted effect of over 65% in size
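PINK1 protein, normally rapidly degraded, was detected by immunofluorescence after 24 hour compound treatment of a stable cell line. Titration data (5 concentrations) came from laser-scanning cytometry, with CCCP-treated wells as controls.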
KB-3-1 tox = kills parental KB-3-1 adenocarcinoma cells; AID 1347075; Potency, µM (titrated, usually from 46.1 µM), actives largely listed as cytotoxic; hit rate 1.4% among 400,000; KB-3-1 viability, CellTiter-Glo ATP luminescence, 72 h; further: on the % scale 0 is the no-effect control and ±100 the full control effect; nearly all actives have a fitted effect of over 60% in size
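Viability of parental KB-3-1 cells, measured by CellTiter-Glo luminescence, followed a 72 h incubation at 37 °C with pinned compounds in phenol-red-free DMEM containing 10% FBS.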
SW480 rerep = induces DNA re-replication in SW480 colon adenocarcinoma cells; hit rate 1.8% among 340,000; SW480 DNA re-replication, Hoechst DNA content imaging, 48 h; AID 624297; Potency, µM (highest dose often 46.1 µM), without a hit: at the highest dose re-replication activation, actives largely listed as activators; further: % of control where 0% means no effect; nearly all actives have a fitted effect of over 55% in size
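Cells (250 per well) received 23 nL compound or DMSO by pin tool and were kept 48 hr at 37 C, 5% CO2. Nuclei were then stained with Hoechst for 40 min and scanned for DNA content.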
KB-V1 MDR tox = kills drug-selected multidrug resistant KB-V1 cells | Potency, µM (highest dose often 46.1 µM), hits mostly cytotoxic | KB-V1 MDR cells viability, CellTiter-Glo, 72 h | hit rate 3.4% among 400,000; further: on the % scale 0 is the no-effect control and ±100 the full control effect; nearly all actives have a fitted effect of over 60% in size
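KB-V1 cells (P-gp-expressing MDR subline of KB-3-1) in phenol-red-free DMEM with 10% FBS were exposed to library compounds over a concentration series for 72 h at 37 degrees C. Viability read by CellTiter-Glo luminescence; concentration-effect curves fitted after normalization.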
MCF10A rereplic = DNA re-replication induction in MCF 10a cells; Potency, µM (doses to about 46.1 µM), inactives show top-dose activity, positive = re-replication, hits mostly activators; hit rate 2.9% among 350,000; MCF 10A DNA re-replication, Hoechst nuclear intensity, 48 h; further: % of control where 0% means no effect; nearly all actives have a fitted effect of over 50% in size
* = called active by the depositor; i = inactive; ? = inconclusive; nt = no result shown; ! = a repeat was not active; [ ] = dose if it differs, or a comment. Unless noted, the call rests on the fitted dose curve; in most records, active means well fitted curve in the direction sought with a large enough effect; inconclusive means small, poorly fitted or top-dose-only effect, or another doubt; inactive means no such curve, though single readings can be large; an effect the other way counts as inactive or inconclusive. Potency means the concentration at half of the fitted maximal effect.

SMILES	PINK1 expr mod	KB-3-1 tox	SW480 rerep	KB-V1 MDR tox	MCF10A rereplic
COc1cc(=O)n2c(c1C(=O)N(C)C(C)c1ccco1)CCN(C(=O)c1ccc(C(C)=O)cc1)CC2 (stereo not drawn)	0%	nt	nt	nt	nt
Cc1ccc(Cc2cnc(NC(=O)c3cccs3)s2)cc1	2%	i	8%	?	?
CN(C)c1ccc(S(=O)(=O)NCC(=O)NCCC2=CCCCC2)cc1[N+](=O)[O-]	2%	i	0%	18µM*	-3%
CCOC(=O)c1cc(NC(=O)C2CCCO2)cc(C(=O)OCC)c1 (stereo not drawn)	-4%[38.3 µM]	i	-11%	13µM*	1%
CC1Cc2ccccc2N1CC(=O)Nc1cc(S(=O)(=O)N2CCOCC2)ccc1Cl (stereo not drawn)	0%	i	nt	?	nt
COc1ccc(CCNc2nc3c(c(=O)n(C)c(=O)n3C)n2C)cc1OC	0%[38.3 µM]	i	-3%	15µM*	6%
O=C(NCCN1CCC(n2c(=O)[nH]c3ccccc32)CC1)c1ccc(C(F)(F)F)cc1C(F)(F)F	1%	?	nt	12µM*	nt
Nc1cccc2c1C(=O)N(CCOc1ccccc1F)C2=O	1%	i	?	i	18µM*
CCOC(=O)Cn1c(=NC(=O)c2cc(-c3cccs3)nc3ccccc23)sc2cc(S(N)(=O)=O)ccc21	?	i	?	i	8.2µM*
CCS(=O)(=O)NCCc1cc2ccc(C)cc2[nH]c1=O	-3%	i	9%	21µM*	-3%
COc1cccc2[nH]c3c(N4CCCC(C)C4)ncnc3c12 (stereo not drawn)	17%	i	-6%	6.5µM*	4%
Cc1nc2ccccc2n1CC(O)COc1ccccc1Cl (stereo not drawn)	-1%	i	-8%	i	7%
COCc1nc2cccnc2n1C1CCN(S(=O)(=O)N(C)C)CC1	-1%	i	nt	i	nt
O=C(Nc1cccc2ncccc12)c1ccc(-c2ccc(Br)cc2)o1	0%[38.3 µM]	i	0%	10µM*	1%
Cc1cc(C)cc(NS(=O)(=O)c2ccc3c(c2)CCCN3C(=O)C2CCC2)c1	0%	?	nt	i	nt
CC1(C)CC[C@]2(C(=O)n3ccnc3)CC[C@]3(C)[C@H](C(=O)C=C4[C@@]5(C)C=C(C#N)C(=O)C(C)(C)[C@@H]5CC[C@]43C)[C@@H]2C1	-7%	?	?	?	0.52µM*
Cc1cc(-c2nnc(-c3cc4ccccc4oc3=O)o2)c(C)n1-c1ccccc1	5%[38.3 µM]	?	?	?	5.8µM*
Cc1nnc(SCC(=O)N2c3ccccc3C(C)(c3ccccc3)CC2(C)C)s1 (stereo not drawn)	18%	16µM*	6%	8.2µM*	?
O=C(NCCc1ccccc1)c1cccc2c1C(=O)N(C1CCCCC1)C2	1%	i	-19%	i	0%
O=[N+]([O-])c1ccc(O/N=[N+](\[O-])N2CCN(c3ccccc3)CC2)c([N+](=O)[O-])c1	2%	nt	nt	nt	nt
CC[C@]12c3[nH]c4cc(-c5ccco5)ccc4c3CCN1C(=O)[C@@H](CC(=O)NCCCN(C)C)C[C@@H]2C(=O)N1CCN(C(=O)c2ccco2)CC1	0%	i	-10%	i	?
Cc1ccc(CNC(=O)c2cn(C)c3ccc(S(=O)(=O)N4CCC(C)CC4)cc3c2=O)cc1	4%	i	nt	i	nt
O=c1cc(-c2ccccc2)oc2ccccc12	0%	i	-53%	i	?
Cc1cc(C)n(-c2nc(-c3ccc(Cl)c(Cl)c3)cs2)n1	4%	i	-2%	i	7.1µM*
COc1ccc(NC(=O)CCN(c2ccc(OC)cc2)S(=O)(=O)c2ccc(C)c(C)c2)cc1	-1%	i	8%	8.2µM*	9%
SMILES	PINK1 expr mod	KB-3-1 tox	SW480 rerep	KB-V1 MDR tox	MCF10A rereplic
Cc1ccc(SCCc2cc[n+](CC(=O)c3ccccc3)cc2)cc1	3%	i	-3%	i	-1%
CCC(c1nnnn1-c1c(C)cccc1C)N1CCN(c2ccccn2)CC1 (stereo not drawn)	1%	i	nt	?	nt
CCOc1ccc(S(=O)(=O)N2CCc3ccccc3C2)cc1	-1%	i	-1%[9.22 µM]	i	1%
CCOc1ccc(CCNC(=O)c2ccc(Cl)c(S(=O)(=O)N3CCOCC3)c2)cc1OCC	2%	i	?	?	?
COc1ccccc1C1CC(=O)Nc2cc(C)c(C)cc21 (stereo not drawn)	3%	16µM*	21µM*	9.2µM*	15%
CCOC(=O)c1ccc(CN(Cc2ccc(Cl)cc2Cl)S(=O)(=O)c2cccc(Cl)c2)cc1	-1%	nt	nt	nt	nt
Cc1ccc(C(=O)N/C(=C\c2ccc(Cl)cc2)C(=O)NC2CCCCC2)cc1	15%	nt	nt	nt	nt
COc1ccc(C(=O)NCCS(=O)(=O)NCc2ccc(F)cc2)cc1	1%	i	3.7µM*	i	18%
CC1(C)CC(=O)c2sc(NS(=O)(=O)c3ccc(Br)cc3)nc2C1	3%	i	-31%	i	0.58µM*
CCOC(=O)c1c(N/C=C(\C#N)c2nc(-c3ccc(OC(C)=O)cc3)cs2)sc2c1CCC2	0%	i	?	i	3%
Oc1ccc(-c2csc(-c3c[nH]c4ccccc34)n2)c(O)c1	-1%	18µM*	7%	?	?
COc1ccc(C(=O)c2[nH]c(N)c(C(=O)NCCc3c[nH]c4ccccc34)c2-c2ccc(Cl)c(F)c2)cc1	1%	?	nt	i	nt
O=S(=O)(NCc1ccccc1)c1ccc(S(=O)(=O)N(Cc2ccccn2)C2CCCC2)cc1	0%[38.3 µM]	i	9%	i	?
Cc1c(C(=O)Nc2ccccc2-c2ccccc2)cccc1[N+](=O)[O-]	6%[38.3 µM]	i	-12%	15µM*	18%
O=[N+]([O-])c1ccc(Nc2nc(NCCN3CCOCC3)nc(Nc3ccc(I)cc3)n2)cc1	1%	?	nt	i	nt
COC(=O)c1c(NC(=O)c2ccccc2)sc(C(N)=O)c1C	?	?	4%	i	3%
CC(=O)c1sc(NC(=O)CSCc2c(C)noc2C)nc1-c1ccccc1	1%	i	0%	i	6%
O=C(NCCN1CCC(n2c(=O)[nH]c3ccccc32)CC1)c1ccc(F)c(C(F)(F)F)c1	1%	i	nt	i	nt
Cc1ccccc1NS(=O)(=O)c1cc(C(=O)Nc2cccc([N+](=O)[O-])c2)ccc1C	?	?	-1%	12µM*	?
Cc1cccc(CN2C(=O)CC(c3ccc(Cl)cc3)c3c(C)nn(-c4nc(C)cc(C)n4)c32)c1 (stereo not drawn)	7%	i	nt	i	nt
COc1cccc(C(c2c(C)[nH]n(-c3ccccc3)c2=O)c2c(C)[nH]n(-c3ccccc3)c2=O)c1OC	10%	i	1%	i	6.5µM*
Cc1ccc(S(=O)(=O)Cc2ccc(C(=O)N3CCN(c4cccc(C)c4C)CC3)o2)cc1	4%	i	2.6µM*	2.9µM*!	?
CC(C)(C)NC(=O)C(c1ccc(-c2ccccc2)cc1)N(C[C@H]1CC[C@@H]([C@@H]2CC[C@H](CO)O2)O1)C(=O)c1cccc(Cl)c1 (stereo partly drawn)	6%	15µM*	10%[9.22 µM]	i	?
CN(CC1CCCO1)S(=O)(=O)c1ccc(C(=O)Nc2nc(-c3ccccn3)cs2)cc1 (stereo not drawn)	2%	4.1µM*	-5%	i	13%
Cc1ccc(S(=O)(=O)NC(=O)C2(C)CCN2C(=O)CC2CCCC2)nc1 (stereo not drawn)	2%	i	nt	i	nt
S=P(N1CC1)(N1CC1)N1CC1	-1%	i	2.1µM*	i	?
C#CCSc1nccc(-c2nn(-c3ccc(C)cc3)ccc2=O)n1	-1%	i	35%	?	?
O=C1C=C(N(CCO)Cc2ccccc2)c2ccccc2C1=O	-1%	?	15µM*	18µM*	6.5µM*
O=C(Nc1ccccc1C(=O)NCC1CCCO1)c1ccccc1 (stereo not drawn)	-1%	i	-3%	i	2%
COc1ccc(/C=N/OC(=O)Nc2ccccc2OC)cc1	4%	10µM*	?	9.2µM*	7.3µM*
